Screening data: PubChem, Broad Institute
Only a sample is shown.
aSyn 5UTR act: Activators working through SNCA 5'UTR binding (MLPCN) | 7.1% of 300,000 active | activity score, % (tested at 7.5 µM), hits read low | alpha-synuclein 5'UTR reporter, activators screen; in the data active = activity score below about -60%
Starred values were filed as active, the others as inactive.

SMILES | aSyn 5UTR act
N#CC1CC(c2ccccc2)=NN1c1ccccc1[N+](=O)[O-] (stereo not given) | -95*
c1ccc(CSc2nnc(-c3cccnc3)o2)cc1 | -123*
O=C(c1cc(COc2ccc(F)cc2Cl)on1)N1CCSCC1 | -197*
COc1ccc(-c2noc(CCC(=O)Nc3cc(Cl)c(OC)cc3OC)n2)cc1 | -65*
O=C(Nc1ccc(NC(=O)C2CC2)nc1)c1ccccc1F | -95*
Cc1c(Cl)ccc2c(C(=O)NC(C)c3ccncc3)cc(-c3ccncc3)nc12 (stereo not given) | -67*
CC1(C(=O)N2CCN(Cc3ccccc3Cl)CC2)CC1(Cl)Cl (stereo not given) | -71*
Nc1c(C(=O)Nc2nc3ccccc3s2)sc2nc(-c3cccs3)ccc12 | 106
CC(=O)NNc1ncnc2c1cnn2-c1ccc(C)c(Cl)c1 | -69*
Cc1ccc(C(=O)Nc2ccc(Cl)cc2C(F)(F)F)c(Cl)c1 | -101*
Cc1c(C)c2ccc(OCC(=O)Nc3ccccn3)c(C)c2oc1=O | 110
Cc1nc2ccc(NC(=O)c3cc(Cl)ccn3)cc2s1 | -74*
O=C(Nc1ccc(Nc2ccccc2)cc1)Nc1ccccc1Cl | -227*
COc1ccc(/C(C)=N/NC(=O)c2ccccc2OCc2ccccc2)c(OC)c1 | -118*
C/C(=N\NC(=O)c1ccoc1C)c1ccc(Br)s1 | -65*
Cc1cc(C)n(-c2ccc3cccc(NS(C)(=O)=O)c3n2)n1 | 90
COc1ccc(C(=O)Nc2ccc(Oc3nc(C)nc4sc(-c5ccccc5)cc34)cc2)cc1OC | -120*
Cc1[nH]c2ccccc2c1/C=C/C(=O)c1ccccc1 | -64*
N/C(=N\OC(=O)Cc1ccccc1)c1cccc(Br)c1 | -72*
CCNc1nc(-c2ccc(Cl)cc2)cs1 | -169*
O=C(NCCCc1ccccc1)c1cnc2n(c1=O)CCS2 | -125*
COc1ccc(-n2nc(N)c(C(N)=O)n2)cc1 | -68*
Cc1cccc(/C(N)=N/OC(=O)c2ccc(Br)o2)c1 | -210*
COc1ccc(/C=C/c2cc(C(F)(F)F)on2)cc1 | -157*
O=C(O)CCC(=O)Nc1ccccc1C(=O)NCCc1ccccc1 | -78*
SMILES | aSyn 5UTR act
Cc1ccc(NC(=O)c2ccnc(C(C)(C)C)c2)cc1 | -127*
CCCc1nc2oc3c(NCCCN(C)C)ncnc3c2c2c1CCCC2 | 108
CCC(C)NC(=O)c1cc(Cl)c(NC(=O)C2=C(C)OCCS2)cc1OC (stereo not given) | -62*
CCOc1ccc(NC(=O)c2nn(C)cc2Br)cc1 | -154*
COc1ccc(NC(=O)c2ccc(Br)o2)cc1 | -159*
O=C(Nc1ccc2c(c1)OCO2)C1COc2ccccc2O1 (stereo not given) | -177*
Clc1ccc2nc(N3CCN(c4ccccc4)CC3)sc2c1 | -109*
CN1/C(=C\C(=O)c2cccnc2)Sc2ccccc21 | -94*
Cc1ccc(NC(=O)c2ccc3ccccc3n2)nc1 | -163*
CC(C)c1cc(C(F)(F)F)n2nc(C(=O)Nc3ccc4c(c3)OCO4)cc2n1 | -83*
Cc1[nH]c2ccccc2c1C(=O)CSc1nc2ccccc2c(=O)n1CCCN1CCOCC1 | -67*
CC(=O)N1CCN(c2ccc(NC(=O)c3ccc(Cl)c([N+](=O)[O-])c3)cc2)CC1 | -70*
Cc1[nH]n(-c2ccccc2)c(=O)c1N=Nc1ccc2c(c1)OCO2 | -214*
c1ccc(-c2nnc(-c3ccccn3)nc2NC2CCCCC2)cc1 | 101
CC(=O)c1cc2c(cc1NC(=O)c1ccc(C)cc1)OCO2 | -101*
CCC(=O)Nc1cccc(-c2nnc(SCC(=O)c3ccccc3)n2C)c1 | -103*
N/C(=N\OC(=O)c1ccc(Cl)cc1Cl)c1ccncc1 | -112*
COc1c(OC(C)=O)ccc(/C=C/c2ccc3cccc(OCc4ccccc4)c3n2)c1[N+](=O)[O-] | -129*
CCS/C(N)=N/N=C/c1cc(C)ccc1O | -82*
C/C(=N\Nc1nc2ccccc2[nH]1)c1cc2ccccc2o1 | -138*
CCN(CC)S(=O)(=O)c1ccc2c(c1)nc(-c1ccccn1)n2C | -73*
CCOc1cc(CNc2ccc3c(c2)CCC3)ccc1OC | -163*
COc1cccc(C2=NN(S(C)(=O)=O)C(c3cccs3)C2)c1 (stereo not given) | -107*
Cc1cccc(-n2ncc3c(N4CCC5(CC4)OCCO5)ncnc32)c1 | -82*
Cc1nn(-c2cccc([N+](=O)[O-])c2)c(N)c1-c1ccccc1 | -83*
SMILES | aSyn 5UTR act
O=C(Nc1ccc2cn[nH]c2c1)c1ccc(Cl)c(S(=O)(=O)N2CCOCC2)c1 | -200*
Cc1cc(N2Cc3ccccc3C2)ccc1C=O | -96*
COc1ccc(CNC(=S)Nc2ccc(F)c(Cl)c2)cc1 | -109*
O=C(O)c1ccc(-c2nc(-c3ccc(Cl)c(Cl)c3)cs2)cc1 | -100*
COC(=O)c1ccc(-c2nc(-c3ccc(Br)o3)no2)cc1 | -108*
Nc1nc(N)c2sc3nc4c(cc3c2n1)CCC4 | -107*
Cc1ccc2nc(NC(=O)c3ccc(Br)o3)sc2c1 | -82*
CCOc1ccc(N=NC2C(=O)N(C(N)=S)N=C2C)cc1 (stereo not given) | -142*
C(=C\c1ccccn1)/c1ccccn1 | -115*
COc1ccc(/C(N)=N/OC(=O)/C=C/c2ccccc2)cc1 | -88*
COc1ccccc1C(=O)N/C(N)=N/c1nc2ccccc2o1 | -70*
COc1ccc(CNC(=O)Nc2cccc(C)c2)cc1 | -153*
COC(=O)c1c(C)[nH]c(C(=O)OCc2ccc(F)cc2)c1C | -189*
C/C(=N\NC(=O)c1cc(-c2ccc(C)s2)[nH]n1)c1ccco1 | -168*
Cc1cccn2cc(CSc3ccccc3N)nc12 | -117*
O=C(Nc1cccc(Cl)c1)c1ccc(Cn2cc(Cl)cn2)cc1 | -70*
O=C(Cc1ccccc1)Nc1ccc(SC(F)F)cc1 | -130*
Cc1ccccc1OCc1nc2ccccc2[nH]1 | -138*
Cn1nnc2cc(C(=O)Nc3ccccc3F)ccc21 | -111*
O=C(c1noc2c1CCc1ccccc1-2)N1CCOCC1 | -72*
CN(C(=O)c1ccco1)c1nc(-c2ccccc2)cs1 | -158*
CC(C)(C)c1ccc(C(=O)NC(=S)Nn2cnnc2)cc1 | -76*
C/C(=N\NC(=O)c1nnn(-c2nonc2N)c1C)c1ccc(OCc2ccccc2)cc1 | -67*
O=C(/C=C/c1cccc(Cl)c1)c1ccc([N+](=O)[O-])o1 | 91
C/C(=N\Nc1nc2ccccc2[nH]1)c1ccc(Cl)s1 | -104*
SMILES | aSyn 5UTR act
CC(C)(C)S(=O)(=O)Cc1nc(-c2ccc(Cl)c(Cl)c2)cs1 | -67*
CCCCc1ccc(NC(=O)Nc2cnccn2)cc1 | -98*
COc1cccc(C(=O)N/N=C/C(Br)=C/c2ccccc2)c1 | -135*
COc1cccc2cc(C(=O)NCc3ccccc3Cl)c(=O)oc12 | -101*
Clc1ccc(-c2csc(-c3cccnc3)n2)s1 | -70*
COc1ccccc1-c1nc(-c2ccc(C)nc2OC)no1 | -114*
CCCCC12CN3CCN(CC(C3)/C1=N\NC(=O)c1ccccc1N)C2 | -71*
COc1ccc(N(C)C2=NS(=O)(=O)c3ccccc32)cc1 | -70*
Cc1cc(NC(=O)/C=C/c2ccccc2Cl)no1 | -249*
Cc1ccc(N=c2sc(C)c(C)n2C)cc1 | -178*
CC(C)C(=O)Nc1nc(-c2ccccc2)ns1 | -182*
Clc1ccc(CN=C2Nc3ccccc3CS2)cc1 | -182*
CCCOc1ccc(/C=C/C(=O)N2CCOCC2)cc1 | -68*
CCOC(=O)c1csc(Nc2nc3ccc(F)cc3s2)n1 | -82*
COC(=O)Oc1ccc(/C=C/C(=O)OC(C)C)cc1OC(=O)OC | -127*
